Inconclusive results are not listed. Active and inactive are the calls of the source. Unless noted, the call rests on the fitted dose curve; in most records, active means well fitted curve in the direction sought with a large enough effect; inconclusive means small, poorly fitted or top-dose-only effect, or another doubt; inactive means no such curve, though single readings can be large; an effect the other way counts as inactive or inconclusive.

A short description of test [1]: qHTS profiling for inhibitors of Plasmodium falciparum (3D7) proliferation (AID 743322; call rule not given here;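 further: infected erythrocytes exposed to compound for 72 h before lysis; 100% = DMSO vehicle wells and 0% = 0.29 µM artemisinin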). Particulars: P. falciparum 3D7 proliferation; at 28.7 µM (top of the series) unless noted. The procedure, abridged:
(§1)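 Parasite DNA was quantified by SYBR Green I fluorescence (ex 485, em 535 nm) after overnight lysis in saponin/Triton buffer at room temperature. Cultures at 0.3% parasitemia and 2.5% hematocrit were first exposed to compound for 72 h at 37 C; signals were normalised to artemisinin (0.29 uM) and vehicle wells.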
For orientation: qHTS replaces the single test concentration by a dilution series.

Test [2] can be described thus: qHTS profiling for inhibitors of Plasmodium falciparum (DD2) proliferation (AID 743323; call rule not given here). The settings on record: lower = more inhibition; at 28.7 µM (top of the series) unless noted. The procedure, abridged: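 Parasite DNA quantified by SYBR Green fluorescence (ex 485, em 535 nm) after saponin/Triton lysis and overnight dark incubation. Cultures: 0.3% parasitemia, 2.5% hematocrit, 72 h, 37 C; data scaled between DMSO and 0.29 uM artemisinin.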

Test [3] is described as follows: qHTS profiling for inhibitors of Plasmodium falciparum (HB3) proliferation (AID 743324).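 Further: 100% = DMSO vehicle wells and 0% = artemisinin-treated control wells.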 The settings on record: Plasmodium falciparum HB3 blood-stage proliferation; at 28.7 µM (top of the series) unless noted. In short, it runs like this:
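SYBR Green fluorescence (485 ex/535 em) of lysed cultures, incubated overnight at room temperature in the dark, quantifies parasite DNA. Infected erythrocytes at 0.3% parasitemia and 2.5% hematocrit were exposed 72 h; values normalized to DMSO and 0.29 uM artemisinin controls.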

Test [4] can be described thus: qHTS profiling of the MIPE4 collection as inhibitors of Plasmodium falciparum (3D7) proliferation (AID 743344; call rule not given here;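 further: scaled between DMSO vehicle wells and 0.29 µM artemisinin as full inhibition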). The settings on record: P. falciparum 3D7 in erythrocytes, SYBR Green DNA fluorescence, 72 h; at 28.5 µM (top of the series) unless noted. In short, it runs like this: as §1
The nature of test [5]: qHTS profiling of the MIPE4 collection as inhibitors of Plasmodium falciparum (DD2) proliferation (AID 743345; call rule not given here). Particulars: P. falciparum Dd2 in erythrocytes, SYBR Green DNA, 72 h; at 28.5 µM (top of the series) unless noted. In short, it runs like this: as §1
A short description of test [6]: qHTS profiling of the MIPE4 collection as inhibitors of Plasmodium falciparum (DD2) proliferation (Rep 2) (AID 743346; call rule not given here). Particulars: P. falciparum Dd2 in erythrocytes, SYBR Green DNA, 72 h; at 28.5 µM (top of the series) unless noted. In short, it runs like this:
as §1

A short description of test [7]: qHTS profiling of the MIPE4 collection as inhibitors of Plasmodium falciparum (HB3) proliferation (AID 743347; call rule not given here;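 further: plate controls were DMSO vehicle wells for no effect and artemisinin wells for full effect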). Particulars: P. falciparum HB3 in erythrocytes, SYBR Green DNA, 72 h; at 28.5 µM (top of the series) unless noted. The procedure, abridged:
as §1

A short description of test [8]: Cell Proliferation Assay Versus the ED40515 IL2 Dependent ATL cell lines (AID 1053195; calls by dose curve). The settings on record: ED40515 IL2-dependent ATL cells. The procedure, abridged: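 CellTiter-Glo luminescence (15 min, RT) measured viability after 48 hours at 37C; cells were ED40515 +IL2, 1000/well, in phenol red-free RPMI with 5% FBS. Controls: DMSO and 9.2 uM bortezomib.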

A short description of test [9]: High-throughput drug toxicity screening in the BPDCN cell line Gen2.2 (AID 1224824; call rule not given here;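 further: cells exposed to compounds for 48 h before reading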). Particulars: Gen2.2 BPDCN cells; at 45.8 µM (top of the series) unless noted. The procedure, abridged: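 CellTiter-Glo luminescence after 48 h compound exposure of Gen2.2 cells; percent activity set with DMSO as 100% and bortezomib (9.2 uM final) as 0%. Cells seeded at 500 per well, RPMI + 10% FBS, 37 °C.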

Test [10] can be described thus: High-throughput drug toxicity screening in the BPDCN cell line Cal-1 (AID 1224825; call rule not given here). The settings on record: Cal-1 BPDCN cell viability, qHTS; at 45.8 µM (top of the series) unless noted. The procedure, abridged: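 Percent activity derived from CellTiter-Glo luminescence, scaling DMSO to 100% and 9.2 uM final bortezomib to 0%. BPDCN Cal-1 cells (500/well, RPMI plus 10% FBS) incubated with compounds 48 hours at 37C before reading.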

Test [11] is described as follows: qHTS assay for measurement of the activity of small molecule inhibitors on Zika virus induced Caspase-3 activity in human iPSC derived neural progenitor cells (hNPCs) (AID 1224857). Further: % of control where 0% means no effect; nearly all actives have a fitted effect of over 65% in size. In short, it runs like this:
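In medium with heparin 2 ug/ml and cyclopamine 2 uM, hNPCs (350 cells/well) received compound for one hour and then Zika virus at 2 FFU/cell; caspase activity was measured by Caspase-Glo 3/7 luminescence 6 h post-infection.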

A short description of test [12]: qHTS assay for measurement of the activity of small molecule inhibitors on Zika virus induced Caspase-3 activity in human astrocytoma cells (AID 1224859).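 Further: plate controls were ZIKV-infected untreated cells for no effect and uninfected cells for full effect.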 In short, it runs like this: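 A cell-based luminescent caspase-3/7 assay used SNB-19 cells infected with ZIKV (2 FFU/cell) for 6 h following 1 h compound pretreatment.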
A short description of test [13]: qHTS Screen of the MIPE 4.0 Collection Against Ewings Sarcoma (RDES) (AID 1259252). Further: nearly all actives have a fitted effect of over 35% in size. Further: potency means the concentration at half of the fitted maximal effect. In short, it runs like this:
(§2)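 Cells plated in serum-containing RPMI (5% FBS) and treated with compound dilutions for 48 h. Readout luminescent viability; normalization relied on vehicle (no inhibition) and media-only columns (full inhibition).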

Test [14] is described as follows: qHTS Screen of the MIPE 4.0 Collection Against Ewings Sarcoma (TC71) (AID 1259253). Further: nearly all actives have a fitted effect of over 40% in size. Further: potency means the concentration at half of the fitted maximal effect. In short, it runs like this: as §2
Test [15] can be described thus: qHTS Screen of the MIPE 4.0 Collection Against Ewings Sarcoma (EW8) (AID 1259255). Further: nearly all actives have a fitted effect of over 35% in size. Further: potency means the concentration at half of the fitted maximal effect.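 On viability: 100% = DMSO-treated cells and 0% = medium-only wells without cells.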 In short, it runs like this:
as §2

Test [16] can be described thus: qHTS Screen of the MIPE 4.0 Collection Against Ewings Sarcoma (TC32) (AID 1259256). Further: nearly all actives have a fitted effect of over 45% in size. Further: potency means the concentration at half of the fitted maximal effect. In short, it runs like this: as §2
Test [17] in a line: qHTS assay to identify small molecule inhibitors of chordoma cells - UCH-1 (AID 1259355). Further: on the % scale 0 is the no-effect control and ±100 the full control effect; nearly all actives have a fitted effect of over 55% in size. The procedure, abridged:
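800 cells/well, overnight attach; compounds pinned at 15 concs, then auranofin/camptothecin/doxorubicin/rubitecan/topotecan combo added; 48hr 37 C, 5% CO2; CellTiter-Glo, 30min RT, luminescence.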

Test [18] in a line: Identifying Small Molecule Inhibitors of Pancreatic Cancer Stem Cells (A2780, Spheroid) (AID 1259357). Further: potency means the concentration at half of the fitted maximal effect.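 Further: spheroids pre-formed over 14 days in stem cell medium on hydrogel; compound exposure lasted 48 h before the ATP luminescence read.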 Particulars: Potency: A2780 spheroid viability. The procedure, abridged: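 Spheroids grown 14 days in stem cell media on hydrogel-coated nonadherent plates; 2D lines seeded directly. Compounds added after 4 h attachment, 48 h at 37C, 5% CO2; CellTiter-Glo luminescence normalized to DMSO (no inhibition) and no-cell wells (full inhibition).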

With `Cc1c(C)c2c(c(C)c1O)CCC(C)(COc1ccc(CC3SC(=O)NC3=O)cc1)O2` (stereo not drawn), the remaining parasite growth % (stronger effect = lower value) in [1] amounted to 93.1%. Also, the activity, percent of control in test [2] was determined as 80%. In addition, in test [3], the remaining proliferation (% of control), lower = more inhibition worked out at 46.8%. The same compound returned a parasite growth, % of DMSO control in test [4] of 35.4%. Further, the parasite growth remaining, % of DMSO control (lower = more inhibition) in test [5] worked out at 83.4%. Moreover, in test [6], the parasite growth, % of control (lower = inhibition) worked out at 43.6%. In test [7], the growth, % of control came to 62.4%. Further, the Potency in test [8] is 16.6 µM (active). Moreover, the cell viability, % of control (lower = more cytotoxic) in test [9] amounted to 31.1%. Besides, in [10], the viability (% of control) is 91.7%. Also, the Potency result in test [11], in test [12], in test [13], in test [14], in [15] and in test [16] was “inactive” each time. In addition, the Potency result in [17] is “inactive”.
On to `COc1cc2nccc(Oc3ccc(NC(=O)NC4CC4)c(Cl)c3)c2cc1C(N)=O`, for which the remaining parasite growth % (stronger effect = lower value) in test [1] was 63.1%. This compound yielded a remaining proliferation (% of control), lower = more inhibition in test [3] of 30.9%. Moreover, the parasite growth, % of DMSO control in [4] amounted to 17.7%. Moreover, the parasite growth remaining, % of DMSO control (lower = more inhibition) in test [5] was 70.8%. The compound further gave a parasite growth, % of control (lower = inhibition) in test [6] of 30.6%. Further, in test [7], the growth, % of control was found to be 19.2%. In addition, the Potency in test [8] was 20.9 µM (active); in test [13] it was 0.833 µM (active); in test [14], 1.05 µM (active); in [15], 0.469 µM (active); in test [16], 1.05 µM (active). In addition, the cell viability, % of control (lower = more cytotoxic) in test [9] was found to be 10.1%. In test [10], the viability (% of control) amounted to 5.43%. Further, the Potency result in [11] and in [12] was “inactive” throughout.
In turn, `CC(C)OC(=O)C1=CN(C(=O)c2ccc(F)c(F)c2)CC(C)(C)c2c1[nH]c1ccccc21` came in with a remaining parasite growth % (stronger effect = lower value) in [1] of 15.1%. This compound also had a remaining proliferation (% of control), lower = more inhibition in test [3] of 29.3%. The parasite growth, % of DMSO control in test [4] was found to be 51.5%. The parasite growth remaining, % of DMSO control (lower = more inhibition) in [5] amounted to 44.6%. In test [6], this compound gave a parasite growth, % of control (lower = inhibition) of 66.4%. The Potency in [8] was 4.18 µM (active). Further, the cell viability, % of control (lower = more cytotoxic) in test [9] was 115%. In test [10], the viability (% of control) came out at 108%. The Potency result in test [11], in test [12], in test [13], in test [14], in test [15] and in [16] was “inactive” each time.
Take `O=C(C1CC1)N1CC[C@@H](Cn2c(-c3ccc(-c4ccc5occc5c4)cc3)nc3cnccc32)C1`: the remaining parasite growth % (stronger effect = lower value) in [1] was found to be 74.3%. This compound also displayed a remaining proliferation (% of control), lower = more inhibition in test [3] of 55.2%. The compound also yielded a parasite growth, % of DMSO control in test [4] of 35%. In addition, the parasite growth remaining, % of DMSO control (lower = more inhibition) in [5] came out at 78.6%. The compound also registered a parasite growth, % of control (lower = inhibition) in test [6] of 46.6%. The growth, % of control in test [7] amounted to 21.9%. Also, the Potency is 16.6 µM (active) in test [8], 16.6 µM (active) in test [14], 13.2 µM (active) in [15] and 0.469 µM (active) in test [18]. In test [9], the cell viability, % of control (lower = more cytotoxic) was 133%. The viability (% of control) in [10] came out at 95.4%. Besides, the Potency entry in [11], in test [12], in test [13] and in test [16] was “inactive” in each case.
`CCN(c1ccccc1)c1cc(NC)[n+](C)c(C)n1` yielded a remaining parasite growth % (stronger effect = lower value) in test [1] of 76.6%. This compound came in with an activity, percent of control in [2] of 73.7%. In [3], this compound returned a remaining proliferation (% of control), lower = more inhibition of 38.1%. In [4], this compound registered a parasite growth, % of DMSO control of 47.7%. In addition, the parasite growth remaining, % of DMSO control (lower = more inhibition) in test [5] was determined as 94.6%. In [6], this compound came in with a parasite growth, % of control (lower = inhibition) of 58.7%. Also, the growth, % of control in [7] was 85.9%. Also, the values for the Potency in test [8], in test [13] and in test [16] were 18.7 µM (active), 7.43 µM (active) and 16.6 µM (active), respectively. Moreover, in [9], the cell viability, % of control (lower = more cytotoxic) came out at 138%. The viability (% of control) in [10] turned out to be 119%. For the same compound, the Potency entry in test [11], in test [12], in [14] and in test [15] was “inactive” in each case.
For the compound `O=C(C=Cc1ccc(/C=C/C(=O)Nc2ccc(C3=NCCN3)cc2)cc1)Nc1ccc(C2=NCCN2)cc1`, the remaining parasite growth % (stronger effect = lower value) in test [1] is 15.9%. The compound also gave an activity, percent of control in [2] of 27.3%. For the same compound, the remaining proliferation (% of control), lower = more inhibition in test [3] was determined as 10.9%. In addition, the parasite growth, % of DMSO control in [4] was 25.9%. The compound further had a parasite growth remaining, % of DMSO control (lower = more inhibition) in test [5] of 39%. In [6], the parasite growth, % of control (lower = inhibition) was 40.5%. The same compound showed a growth, % of control in test [7] of 54.9%. Besides, in test [8], the Potency is 2.09 µM (active). In addition, in test [9], the cell viability, % of control (lower = more cytotoxic) amounted to 203%. Moreover, the viability (% of control) in [10] was 104%. The Potency entry in test [11], in test [12], in test [13], in test [14], in test [15] and in test [16] was “inactive” in each case. Besides, in [18], the Potency result was “inactive”.
With `Nc1nccc(-c2ccc3noc(-c4ccc(Cl)cc4)c3c2)n1`, the remaining parasite growth % (stronger effect = lower value) in test [1] was 77.1%. In addition, the remaining proliferation (% of control), lower = more inhibition in [3] is 81.1%. The parasite growth, % of DMSO control in [4] came to 85.1%. Moreover, the parasite growth remaining, % of DMSO control (lower = more inhibition) in [5] stood at 92.5%. This compound also yielded a parasite growth, % of control (lower = inhibition) in test [6] of 79.2%. For the same compound, the growth, % of control in [7] turned out to be 33.5%. In addition, the Potency in [8] was 23.5 µM (active); in [13], 5.9 µM (active); in [16] it was 23.5 µM (active). The cell viability, % of control (lower = more cytotoxic) in [9] stood at 68.4%. For the same compound, in [10], the viability (% of control) turned out to be 46.9%. For the same compound, the Potency entry in test [11] and in test [12] was “inactive” throughout.

For the origin of these results see PubChem BioAssay (NCATS).
